Screening data (PubChem BioAssay)
The full list was thinned out, with hits kept by preference.
miR-122 inh = miR-122 suppressors via Renilla sensor increase, primary screen, cell-based, Huh7 psiCHECK-miR122, Renilla luciferase, single point. 48 h. activation, % at 12.5 µM. hit rate 0.14% among 340,000. AID 623901, 2012;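 active means mean activation of 30% or more, with every replicate also reaching 30%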;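 further: higher luciferase signal means stronger suppression of miR-122 activity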
Of the large screens only hits and unclear results are named; the others gave an inactive call.

CCOC(=O)Nc1cc2c(c(N)n1)N=C(c1ccccc1)CN2	none
Cc1ccc(-c2cnc3c(c2)C(=O)N([C@@H](C)CO)C[C@H](C)[C@@H](CN(C)C(=O)c2ccncc2)O3)cc1	none
CCC(=O)Nc1ccc2c(c1)OC[C@@H](C)N(C(=O)CN1CCOCC1)C[C@@H](C)[C@H](OC)CN(C)C2=O	none
C=CCNC(=O)c1ccccc1NC(=O)c1ccc(Cl)c(S(=O)(=O)Nc2cc(C)ccc2C)c1	none
C[C@H](CO)N1C[C@H](C)[C@H](CN(C)C(=O)Nc2ccc3c(c2)OCO3)Oc2ncc(-c3ccccc3)cc2C1=O	none
CO[C@H]1CN(C)C(=O)c2cc(NS(=O)(=O)CC(F)(F)F)ccc2OC[C@H](C)N(C)C[C@H]1C	none
COc1ccc(NC(C)=O)cc1S(=O)(=O)Nc1ccc(S(=O)(=O)N2CCCCC2)cc1	none
COc1cccc(-c2cnc3c(c2)C(=O)N([C@@H](C)CO)C[C@H](C)[C@@H](CN(C)C(=O)CC2CC2)O3)c1	none
Cc1ccccc1OCC(=O)NNC(=O)Nc1ccc(Cl)cc1	none
CCOC(=O)CCS(=O)(=O)c1nc(-c2ccccc2)cc(C(F)(F)F)n1	miR-122 inh 51.4
C[C@H]1CN([C@@H](C)CO)C(=O)c2cccc(NC(=O)c3ccncc3)c2O[C@@H]1CN(C)CC1CCCCC1	none
CCC(=O)N(C)C[C@H]1Oc2ncc(C#C[C@@H](C)O)cc2C(=O)N([C@H](C)CO)C[C@@H]1C	none
C[C@H](CO)N1C[C@H](C)[C@@H](CN(C)C(=O)CC2CC2)Oc2ncc(C#CCC3CCCC3)cc2C1=O	none
CNC[C@H]1Oc2cc(C#C[C@H](C)O)ccc2S(=O)(=O)N([C@H](C)CO)C[C@@H]1C	none
CCCNC(=O)NC[C@@H]1[C@@H](c2ccc(C3=CCCC3)cc2)[C@@H](CO)N1C(=O)CC	none
CCCCCCNS(=O)(=O)c1ccc(Cl)s1	none
OCc1ccc(-c2nn(Cc3ccccc3)c3ccccc23)o1	miR-122 inh 53.7
CC(=O)Nc1ccc2c(c1)C(=O)N(C)[C@H]1CC[C@H](CC(=O)NC3CCCCC3)O[C@@H]1CO2	miR-122 inh 63.3
C[C@@H]1CN([C@H](C)CO)C(=O)c2cc(/C=C/c3ccccc3)cnc2O[C@@H]1CN(C)C(=O)C1CCOCC1	none
COc1ccc(NC(=O)Nc2cccc3c2O[C@H](CN(C)Cc2ccc4c(c2)OCO4)[C@@H](C)CN([C@@H](C)CO)C3=O)cc1	none
COc1ccccc1C#Cc1ccc2c(c1)O[C@H](CN(C)Cc1cccnc1)[C@H](C)CN([C@@H](C)CO)S2(=O)=O	miR-122 inh 39.3
O=C(C1CC1)N(CCN(C(=O)C1CC1)c1ccccc1)c1ccccc1	miR-122 inh 30.4
C[C@@H]1CN([C@H](C)CO)C(=O)c2cc(C#CC3(O)CCCC3)cnc2O[C@H]1CN(C)Cc1cncnc1	none
CCC(=O)Nc1ccc2c(c1)OC[C@H](C)N(C(=O)c1ccccc1F)C[C@@H](C)[C@@H](OC)CN(C)C2=O	none
O=C1/C(=C/c2ccncc2)CCC/C1=C\c1ccncc1	miR-122 inh 77.8
C[C@@H]1CN([C@@H](C)CO)C(=O)c2cc(C3=CCCCC3)cnc2O[C@H]1CN(C)Cc1cccc(F)c1	none
CCCNC(=O)Nc1ccc2c(c1)OC[C@H](C)NC[C@H](C)[C@@H](OC)CN(C)C2=O	none
COc1ccc(CN2CCc3c([nH]c4ccccc34)C2)c(OC)c1C	miR-122 inh 41.7
C[C@@H]1CN([C@H](C)CO)S(=O)(=O)c2ccc(C#C[C@@H](C)O)cc2O[C@H]1CN(C)C	none
C[C@@H]1CN([C@H](C)CO)C(=O)c2cc(-c3ccc(C#N)cc3)cnc2O[C@@H]1CN(C)CC1CCOCC1	none
C[C@H]1CN([C@@H](C)CO)S(=O)(=O)c2ccc(C#Cc3ccncc3)cc2O[C@@H]1CN(C)S(=O)(=O)c1ccccc1	none
C/C=C/c1cnc2c(c1)C(=O)N([C@H](C)CO)C[C@H](C)[C@@H](CN(C)S(=O)(=O)c1ccc(C)cc1)O2	none
COc1ccc(C(=O)Nc2ccc3c(c2)OC[C@@H](C)N(C)C[C@@H](C)[C@@H](OC)CN(C)C3=O)cc1	none
CCC(=O)N(C)C[C@H]1Oc2ncc(C#CC3(O)CCCC3)cc2C(=O)N([C@@H](C)CO)C[C@H]1C	none
COc1cccc(C#Cc2ccc3c(c2)O[C@@H](CN(C)C(=O)CN2CCOCC2)[C@@H](C)CN([C@H](C)CO)S3(=O)=O)c1	none
C[C@H](CO)N1C[C@H](C)[C@@H](CN(C)Cc2cccc(C(=O)O)c2)Oc2ncc(/C=C/c3ccccc3)cc2C1=O	none
O=C(Nc1ccccc1F)N1C[C@@H]2[C@H](c3ccccc31)[C@@H](CO)N2C(=O)C1CCCC1	none
COc1ccc(NC(=O)c2cccc(S(=O)(=O)Nc3ccc(Br)cc3)c2)cn1	none
CCOc1cc(NC(=O)c2ccccn2)c(OCC)cc1NC(=O)c1ccc(Cl)cc1	miR-122 inh 34
C[C@H](CO)N1C[C@H](C)[C@H](CN(C)Cc2ccc(C(=O)Nc3ccccc3N)cc2)Oc2ccc(NC(=O)Nc3ccc(F)cc3)cc2CC1=O	none
C[C@@H]1CN([C@H](C)CO)C(=O)c2cc(/C=C/c3ccccc3)cnc2O[C@H]1CN(C)C(=O)c1ccncc1	none
CCCCC(=O)NC(c1ccccc1OC)c1ccc2cccnc2c1O (stereo not drawn)	miR-122 inh 46
